Here are results for 19 molecules from article PMC13494018.

Values without a mark were called inactive. The rule behind the calls is not given here.

B1: design_606_b60ff77f-1541-4e5f-8260-46d5e5f6b85e_1676_dldesign_0_cycle1_af2pred (protein)
chain: DEAVKKAKELAKKLLEEAKKAAKKGDVETVKAIAKEAKAKAEEAEKNEGFKAAAELYSAYFRIEHMAESLA
B2: design_606_b60ff77f-1541-4e5f-8260-46d5e5f6b85e_1599_dldesign_0_cycle1_af2pred (protein)
chain: MPVVKAVSEYTKFVVSKMREAAAAGASEEELVGAVEEGEKYGEELGKKIGEEALEAVKDLSEMFKESARAAARARKA
B3: design_606_b60ff77f-1541-4e5f-8260-46d5e5f6b85e_1708_dldesign_0_cycle1_af2pred (protein)
chain: NEAEKKLKKVAEDAEKALSEAIKASKDDPEKQKELKEKLEQVKKLYEEGLKGTPEDMAKAAAEMRQLRSEADYVLSNAK
B4: design_606_b60ff77f-1541-4e5f-8260-46d5e5f6b85e_1772_dldesign_0_cycle1_af2pred (protein)
chain: SKKEEVKERVKEVLERAKKVAERGKKAGVDINEASEMMALAYEAKAAAEAGHIEEAEKLMKKAEEKLKKLEKRAKELEA
B5: design_606_b60ff77f-1541-4e5f-8260-46d5e5f6b85e_1596_dldesign_0_cycle1_af2pred (protein)
chain: SAAVKEKVAELTKKVNEARDNAFETGNWEEELAKIEKLAAEIAKVGNAEQAEAAEKGVNAMKSMAEALKEMEKK
B6: design_606_b60ff77f-1541-4e5f-8260-46d5e5f6b85e_1785_dldesign_0_cycle1_af2pred (protein)
chain: MTPEERRARGEEELARLAKKIEEARKKAEEDGKKGSQDLFSLAERLENLAESAPEIAEEARALGEEARKLAEKLYS
B7: design_606_b60ff77f-1541-4e5f-8260-46d5e5f6b85e_1975_dldesign_0_cycle1_af2pred (protein)
chain: AEAESQKVLDTAAELEADLILLGYKKPEIKEQALEDAKKVRRNAREAAGLILKDPEKGKKLAEETEKEGKELIKKYEEEV
B8: design_606_b60ff77f-1541-4e5f-8260-46d5e5f6b85e_2085_dldesign_0_cycle1_af2pred (protein)
chain: ERKQEAAELAERLLEKGEKGDEFTGSAYVTRAAHAIGEALGDEEVEKEIEEANKKDVKEGIKLAREKLEELRAA
B9: design_606_b60ff77f-1541-4e5f-8260-46d5e5f6b85e_2244_dldesign_0_cycle1_af2pred (protein)
chain: ENKEKVKKAKETLKKARKEAEKAVKKGVLTPEQIARIQEKLHKASELIAEAEQEKGEEGKEKAEKALELAKEVLKEVKEAE
B10: design_606_b60ff77f-1541-4e5f-8260-46d5e5f6b85e_2038_dldesign_0_cycle1_af2pred (protein)
chain: EAKEKAKLLKEAAKLAKEAAKAAADKEKAKKLATEAADLAIKAGDYKTNGYMESAILNAEAGNAEAAKAAAEKAAKRAEEKAKKL
B11: design_606_b60ff77f-1541-4e5f-8260-46d5e5f6b85e_2076_dldesign_0_cycle1_af2pred (protein)
chain: ATQAEASQAAAEASEARAELEQAAKKLKEEGKEELAKKAEEAAEEARKLLKQAQKADTDTAYKLAQEAKKKLEKELKKAKKA
B12: design_606_b60ff77f-1541-4e5f-8260-46d5e5f6b85e_1622_dldesign_0_cycle1_af2pred (protein)
chain: NDKELSKKVHEGYELVAEYEQDPSFIKKNKEKAKEIAKKAEEAAKAAEEGAKKYPELAKALEKIAKKAKEVAKEAKKVAK
B13: design_606_b60ff77f-1541-4e5f-8260-46d5e5f6b85e_2122_dldesign_0_cycle1_af2pred (protein)
chain: GMEEEKERALEEIRRAREEIKKVAEELKEVDPELAKKAEKVLERAERGLEEGEKNPIAAIGMAEIVRDQLENGKKLLAEKKA
B14: design_606_b60ff77f-1541-4e5f-8260-46d5e5f6b85e_2269_dldesign_0_cycle1_af2pred (protein)
chain: ITEDEVVEINNKGSKEGPLWKEAADYAIKALSYKIIAELVLSSENAEEDHKKALAKAEEYEAKYKEKLEKAEKAKKEK
B15: design_606_b60ff77f-1541-4e5f-8260-46d5e5f6b85e_1625_dldesign_0_cycle1_af2pred (protein)
chain: MAKEKAKKEAKKLTEEAAKKIREAALKEENPLEVAKEITEEVLKKIEEIGKKAGLSEEEIEKLKKEAKKKLAAAAHEAYQERAEEEFE
B16: design_606_b60ff77f-1541-4e5f-8260-46d5e5f6b85e_2092_dldesign_0_cycle1_af2pred (protein)
chain: MEEEKKKKAKELGEKLVEEVKKAAEEAKKTAETGTPEDAEKAKLDLSKKVHEALSELAEIGQKYDWEEAEKAKKEVIEIGKKAVA
B17: design_606_b60ff77f-1541-4e5f-8260-46d5e5f6b85e_2053_dldesign_0_cycle1_af2pred (protein)
chain: SSSLIEENKKEAKEEFNKFAIENGEKRIKEAKELLKKDPEKGKEALKKVLEEAKKLKEKNPEAGEKVEKAAEKALKEA
B18: design_606_b60ff77f-1541-4e5f-8260-46d5e5f6b85e_2039_dldesign_0_cycle1_af2pred (protein)
chain: SEEEEASKRNKELADKIREAVRNMREAYAAMQAALAAGDAAAAKAAADKALAQAKVLEELGLTSQAQSNAAKIKADLAAGLAALAA
B19: design_606_b60ff77f-1541-4e5f-8260-46d5e5f6b85e_1627_dldesign_0_cycle1_af2pred (protein)
chain: EEEKKKKYEELLKKAREEMEKLGKEFKKAVEKGDSKAASEAFRKAVKVAREAGEEAKKLGPEGEELEKELSQLLLEIAD

The target of this experiment is VTCN1, Q7Z7D3.
Chain of VTCN1, Q7Z7D3 (Q7Z7D3 whole entry): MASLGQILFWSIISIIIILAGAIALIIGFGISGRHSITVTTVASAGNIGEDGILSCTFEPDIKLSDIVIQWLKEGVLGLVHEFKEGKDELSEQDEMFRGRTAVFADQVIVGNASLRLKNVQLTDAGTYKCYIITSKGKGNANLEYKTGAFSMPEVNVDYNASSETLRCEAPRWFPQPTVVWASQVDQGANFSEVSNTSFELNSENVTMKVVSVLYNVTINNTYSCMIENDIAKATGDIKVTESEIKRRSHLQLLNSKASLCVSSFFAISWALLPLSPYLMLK
With B1, the “binding in a display sort” value is “not found”. In the case of B2 it was “not found”; in that of B3, “not found”; in that of B4, “not found”. The result for B5 reads “not found”; that for B6, “not found”. Take B7: the “binding in a display sort” value is “not found”. In the case of B8 it was “not found”. The result for B9 reads “not found”; that for B10, “not found”.

For the molecule B11, the “binding in a display sort” value was “not found”. In the case of B12 it was “not found”. Take B13: the “binding in a display sort” value is “not found”. As to B14, the “binding in a display sort” value is “not found”. Regarding B15, the “binding in a display sort” value is “not found”. In the case of B16 it was “not found”; in that of B17, “not found”; in that of B18, “not found”. The result for B19 reads “not found”.
